# Measurements taken from PubChem BioAssay AID1487 (National Center for Advancing Translational Sciences (NCATS), 2009).
# Out of some 200,000 compounds screened, about 25 (0.01%) were called active. Inconclusive results (about 23%) are left out. The call rests on the fitted dose curve; in most records, active means well fitted inhibition curve with a large enough effect in the signal ratio, with a control signal flat (not every such curve was filed as active); inconclusive means small, poorly fitted or top-dose-only effect, or effect the other way, or a change in a side signal; inactive means flat fitted curve, though single readings scatter; the % refers to the signal ratio. Many of the other results were omitted from the sample, so actives are more common in it than they were.
# Assay: qHTS Assay for Modulators of Lamin A Splicing
# Details: HeLa LMNA splicing GFP/RFP minigene ratio, 48 h; series mostly up to 46 µM; ratio change, negative = inhibition: at the top concentration
# From the text: NCGC Assay Overview: Hutchinson-Gilford Progeria Syndrome (HGPS) is a pediatric premature aging disease caused by a spontaneous mutation in the lamin A/C (LMNA) gene. The mutation activates a cryptic splice site in the LMNA pre-mRNA which results in production of a pre-lamin A protein that cannot be processed properly. The mutant protein accumulates in the nucleus and negatively affects numerous cellular functions. Correction of the splicing defect in HGPS patient cells using a targeted oligonucleotide (exo11) leads to reversal of the cellular disease phenotypes. To identify small molecule modulators of aberrant LMNA splicing, a homogenous assay was constructed in HeLa cells that used a GFP containing minigene to report on correction of aberrant splicing in lamin A and a RFP (DsRed2) to report on cell viability, uniformity and nonspecific effects on the assay signal. This assay was adapted to laser-scanning microplate cytometry (Acumen, TTP Labtech) where miniaturization of the assay to a 1,536-well plate format was possible. References: Bowen, W. P.; Wylie, P. G. Application of Laser-Scanning Fluorescence Microplate Cytometry in High Content Screening. Assay Drug Dev Technol 2006;4:209-221. Scaffidi P, Misteli T. Reversal of the cellular phenotype in the premature aging disease Hutchinson-Gilford progeria syndrome. Nat.
# NCGC Assay Protocol Summary: Reagents/Controls: Stable clones expressing DsRed2 and lamin A-EGFP were generated by Cell and Molecular Technologies in S3 HeLa cells. HeLa cells were prepared for the assay when they were 70-90% confluent. The cells were counted and resuspended in Opti-MEM I (no phenol red; Gibco), 2% FBS, 1% penicillin/ streptomycin (Gibco) at concentration of 120 cells/uL concentration. The suspension was passed through a Falcon basket filter with pore size 40um (Beckton Dickson). Control titrations: column […] 1536-well plate contained a sixteen point titration (1:2 dilutions) in duplicate of ancitabine (Sigma: A8598) beginning at 40 uM final concentration. Column 2 contained a sixteen point titration (1:2 dilutions) of cycloheximide beginning at 1.4 mM final concentration. Column 3 contained ancitabine at 40 uM and column 4 contained was the vehicle control (0.5% DMSO final concentration). Assay Steps: 5 uL of HeLa cells were plated in Aurora LoBase black clear bottom (cyclic-olefin polymer) 1536-well plates at a final density of 600 cells/well. Controls and library compounds were added with a 1536-well pin array using the Kalypsys pin-tool. The plates were then incubated for 48 hrs in a cell-culture incubator (37 °C; 5% CO2, 98% humidity). Following incubation the plates were read on the Acumen Explorer using the 488 nm laser. Data was collected on objects between 10 and 100 um in size. Cell objects were defined by a 15 um width x 10 um depth filter. The ratio of the total object intensity in PMT1 (500-530 nm emission; GFP) over PMT3 (575-640 nm emission; RFP) was calculated for analysis. Keywords: NIH Roadmap, MLSCN, MLI, MLSMR, qHTS, NCGC, lamin A, Progeria, RNA splicing.
# On the % scale 0 is the no-effect control and ±100 the full control effect; potency means the concentration at half of the fitted maximal effect.
SMILES,"ratio change, negative = inhibition",Potency
Cc1cccc(OCCC(=O)Nc2cc(S(=O)(=O)N3CCCCC3)ccc2N2CCOCC2)c1,6.84% (inactive),
C/C(CC(=O)N1CCN(C=O)CC1)=N\NC(=O)c1ccc(Br)cc1,8.38% (inactive),
Cn1sc(=O)c2cc(S(=O)(=O)NC3CC3)ccc21,,11.2 µM (active)
O=C(CN1CCSCC1)N/N=C/c1ccc(Cl)cc1,-10.4% [at 9.22 µM] (inactive),
CNc1nc2c(C)cccn2c(=O)c1C=Nc1ccc(OC)cc1,-17.3% (inactive),
Cc1ccc(C2CC(c3cccc(NS(C)(=O)=O)c3)=NN2S(C)(=O)=O)cc1 (stereo not given),-2.59% [at 9.22 µM] (inactive),
CCOC(=O)c1sc(=NC(=O)/C=C/c2cccs2)n(C)c1C,2.93% [at 9.22 µM] (inactive),
COc1ccc(NS(=O)(=O)c2ccc(O)c(C(=O)OCC(=O)NC3CCCCC3)c2)cc1,-10.8% (inactive),
COc1ccc(C(=O)Nc2cccc(S(C)(=O)=O)c2)cc1,-6.99% (inactive),
CCOC(=O)c1cnc2[nH]c3ccccc3n2c1=O,4.43% (inactive),
CCOc1ccc(NC(=O)C(CC(C)C)N2Cc3ccccc3C2=O)cc1 (stereo not given),-8.38% (inactive),
CCOC(=O)c1c(C)oc2nc(C)nc(N3CCN(c4ccc(OC)cc4)CC3)c12,-15.4% (inactive),
Cc1cccc(NC(=O)c2ccc(F)c(S(=O)(=O)N(C)C3CCCCC3)c2)c1,-4.34% (inactive),
COc1cccc(N(Cc2nnc3n2CCCCC3)C(=O)Nc2ccccc2F)c1,-6.23% (inactive),
Cc1ccccc1NC(=O)NC1(C(=O)N2CCCC2)CCCCC1,5.21% (inactive),
COc1ccc(CCNC(=O)c2ccc(CSCc3ccc(C)cc3)o2)cc1OC,-5.92% (inactive),
O=C(Nc1ccc2nc(SCC(=O)N3CCc4ccccc43)sc2c1)c1ccccc1F,3.72% (inactive),
COc1cccc(N2CCN(C(=O)CCCCCn3c(=O)[nH]c4ccccc4c3=O)CC2)c1,-15.3% (inactive),
COc1ccc(Br)cc1/C=N/Nc1ccc(Cl)c(C(=O)O)c1,-12.6% (inactive),
Cc1nc([N+](=O)[O-])cn1CC(=O)Nc1ccc2c(c1)OCO2,-9.08% (inactive),
CC(=O)c1ccc(NC(=O)CSc2c(C(C)C)cnc3c2c(=O)n(C)c(=O)n3C)cc1,-2.64% (inactive),
Cc1cccc(N2CCN(C(=O)CCSCc3ccccc3F)CC2)c1C,-21.7% (inactive),

SMILES,"ratio change, negative = inhibition",Potency
O=C(NC(=S)Nc1cccc(-c2ccc(CO)o2)c1)c1cccs1,-2.34% (inactive),
Cc1ccc(-n2nc(C)c3c(C)cc(=O)n(CC(=O)Nc4ccc(C(C)C)cc4)c32)cc1,-0.422% (inactive),
N#Cc1c(NC(=O)C2CC(Cl)=CCC2C(=O)O)sc2c1CCCCC2 (stereo not given),0.744% (inactive),
COC(=O)CCC(=O)N1CCCC(CO)(Cc2ccccc2)C1 (stereo not given),-12.6% (inactive),
COc1ccc(NC(=O)CSc2nnc(-c3ccccc3F)n2C2CC2)cc1S(N)(=O)=O,-17.5% (inactive),
COc1ccc(SCc2cc(=O)c3ccc(C)c(C)c3[nH]2)cc1,-9.07% (inactive),
C=CCn1c(CNC(=O)c2ccco2)nnc1SCC(=O)c1ccc(OC)cc1,17.7% (inactive),
O=Cc1ccc(Oc2cccc(C(F)(F)F)c2)nc1,11.1% (inactive),
CSc1ccc(/C=N\NC(=O)CC(=O)NC(C)C)cc1,8.49% (inactive),
COC(=O)C(C)NC(=O)COc1ccc2ccccc2c1 (stereo not given),4.35% (inactive),
Cc1ccc(NC(=O)Cn2c(=O)n(CCC(=O)NC3CCN(Cc4ccccc4)CC3)c(=O)c3ccccc32)cc1,9.28% (inactive),
CCOC(=O)c1cccc(NC(=O)c2cc(S(=O)(=O)N3CCCC(C)C3)cn2C)c1 (stereo not given),-2.92% (inactive),
COc1cccc(NC(=O)c2ccc3nc(CCc4ccccc4)oc3c2)c1,-1.82% (inactive),
Cc1ccccc1CN1C(=O)c2ccccc2Sc2ccc(C(=O)NCCCN3CCOCC3)cc21,-5.48% (inactive),
COc1ccc(C(=O)OCC(=O)NCC2CCCO2)cc1[N+](=O)[O-] (stereo not given),-12.3% (inactive),
CC1(C)OC(=O)C(=CSc2ccc(C(C)(C)C)cc2)C(=O)O1,-8.64% (inactive),
Cc1ccccc1Nc1nc(N)nc(CSc2nnc3ccccn23)n1,5.76% (inactive),
CN(Cc1ccccn1)Cc1nc(-c2ccc(Cl)cc2)no1,-1.16% (inactive),
O=C(N/N=C\c1cc(Br)c(Br)o1)C1COc2ccccc2O1 (stereo not given),-2.64% (inactive),
Cc1nc(N2CCC(C)CC2)c2c(C)c(C(=O)Nc3cc(F)ccc3C)sc2n1,11.2% [at 9.22 µM] (inactive),
Fc1ccccc1N=C1Nc2cccc3cccc1c23,-7.4% (inactive),
O=C(CCC(=O)N1CCCC1)Nc1ccc([N+](=O)[O-])cc1,3.87% (inactive),

SMILES,"ratio change, negative = inhibition",Potency
O=C(NCCCN1CCOCC1)c1ccccc1NS(=O)(=O)c1ccc(F)cc1,-16% (inactive),
COc1cc(OC)cc(C(=O)NCCc2csc3nc(-c4ccccc4F)nn23)c1,-12.9% (inactive),
COc1cc(Cl)c(C)cc1Nc1nnc(-n2nc(C)cc2C)c2ccccc12,1.63% (inactive),
COc1cc(NC(=O)c2cccnc2SC)cc(OC)c1,-6.83% (inactive),
O=C(CC1C(=O)NCCN1Cc1ccc(-c2ccccc2)cc1)NCc1ccncc1 (stereo not given),13.2% (inactive),
Cc1cccc(C)c1NC(=S)N(Cc1cccnc1)Cc1ccccc1Cl,17.6% [at 9.22 µM] (inactive),
CC(C)CCNC(=O)CSc1nc2ccccc2nc1Cc1ccc(Cl)cc1,-3.3% (inactive),
CCc1cccc(NC(=O)CN(C)S(=O)(=O)c2ccc3[nH]c4c(c3c2)CCCC4)c1,-8.85% (inactive),
Cc1ccccc1N1C(=O)C(Oc2ccc(Cl)cc2)C1CNCC1CCCO1 (stereo not given),5.13% (inactive),
Cc1nccn1CCCNC(=O)CC1C(=O)NCCN1Cc1ccc(Cl)c(F)c1 (stereo not given),-1.13% (inactive),
Cc1cc(C)c2c(NC(=O)C3CC3)nn(C)c2n1,2.71% (inactive),
Cc1ccc(C)c(-n2ccnc2SCC(N)=O)c1,7.68% (inactive),
Cc1ccc(NC(=O)CNCc2ccccn2)cc1S(=O)(=O)N(C)C,-1.55% (inactive),
Cc1cccc(NC(=O)c2ccc3nc(C(C)C)oc3c2)c1C,1.86% (inactive),
CC(C)(C)n1nnnc1C(c1ccc(Cl)cc1)N1CCSCC1 (stereo not given),-14% [at 46.1 µM] (inactive),
CCOc1ccc(Nc2ncnc3scc(-c4ccc(OC)cc4)c23)cc1,-25.8% (inactive),
CC(C)CCN(C(=O)Nc1ccc(Cl)c(Cl)c1)C(C)c1cccs1 (stereo not given),-17.5% (inactive),
Cc1cccc(NC(=O)c2cc([N+](=O)[O-])ccc2N2CCN(C)CC2)c1,-17.1% (inactive),
C/C(Cn1nnc2ccccc21)=N\OC(=O)c1cc(F)c(F)cc1Cl,0.235% (inactive),
O=C(Nc1ccc2nc(SCCOc3ccccc3Cl)sc2c1)c1ccco1,1.78% (inactive),
Cc1ccccc1C(=O)Nc1ccc(N2CCCCCC2)cc1,7.32% (inactive),
